The values that follow come from PubChem BioAssay.

Unmarked numbers belong to inactive results. Active and inactive are the calls of the source.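 How the source made its calls: active means thallium flux through the channel raised or lowered by more than 3 SD from vehicle-only wells, actives on both sides; inactive means the rest.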

Common to all, as to experiment: modulators of BK channel variants, profiling panel, selectivity assay, cell-based, U2OS BacMam, thallium flux, beta subunits (AID 1259406);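 further: initial slope of Thallos dye fluorescence rise after thallium is added; log ratio against the mean of 0.3% DMSO vehicle wells on the same plate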
The subject of experiment [1] is F380Y. Particulars: at 30 µM.
Experiment [2] concerns F380Y/beta1. The conditions noted are these: at 30 µM.
Experiment [3] has as its system F380Y/beta2Delta. The conditions noted are these: at 30 µM.
Experiment [4] relates to F380Y/beta4. Particulars: at 30 µM.
The target of experiment [5] is Calcium-activated potassium channel subunit alpha-1 (Homo sapiens) + Leucine-rich repeat-containing protein 26 (Homo sapiens) (UniProt Q12791+Q2I0M4). The conditions noted are these: F380Y/Slo1WT/gamma1, at 30 µM.
Calcium-activated potassium channel subunit alpha-1 (Homo sapiens) + Leucine-rich repeat-containing protein 26 (Homo sapiens), sequence (Q2I0M4 whole entry, looked up, one chain of several): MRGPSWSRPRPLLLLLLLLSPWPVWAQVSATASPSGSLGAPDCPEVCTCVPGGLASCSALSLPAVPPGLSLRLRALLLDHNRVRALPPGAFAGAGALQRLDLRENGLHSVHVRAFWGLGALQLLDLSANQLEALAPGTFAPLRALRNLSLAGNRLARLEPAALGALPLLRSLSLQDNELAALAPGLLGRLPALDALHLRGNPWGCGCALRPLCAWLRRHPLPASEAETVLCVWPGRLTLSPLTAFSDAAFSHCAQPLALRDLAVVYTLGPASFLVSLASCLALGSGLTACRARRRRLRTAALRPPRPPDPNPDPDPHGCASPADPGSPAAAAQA
The subject of experiment [6] is R275C. The conditions noted are these: at 30 µM.
The test system of experiment [7] is R275C/beta1. The conditions noted are these: at 30 µM.
The subject of experiment [8] is R275C/beta2Delta. Particulars: at 30 µM.
Experiment [9] concerns R275C/beta4. The conditions noted are these: at 30 µM.
The test system of experiment [10] is R275C/Slo1WT/beta2. Particulars: at 30 µM.

`CC(C)(C#N)c1cc(Cn2cncn2)cc(C(C)(C)C#N)c1`: the log fold change Tl+ flux in experiment [1] is 0.0287; in [2], 0.000378; in [3], 0.0269; in experiment [4] it was -0.0138; in [5] it was 0.043; in experiment [6], -0.0232. In addition, the log fold change Tl+ flux is 0.00836 in [7], 0.00182 in experiment [8], -0.00704 in experiment [9] and -0.000892 in experiment [10].
For the molecule `CC(C)c1nc(CN(C)C(=O)N[C@H](C(=O)N[C@@H](Cc2ccccc2)C[C@H](O)[C@H](Cc2ccccc2)NC(=O)OCc2cncs2)C(C)C)cs1`, the log fold change Tl+ flux was -0.114 (active) in experiment [1]; -0.406 (active) in experiment [2]; -0.548 (active) in experiment [3]; -0.505 (active) in experiment [4]; -0.199 (active) in experiment [5]; -0.232 (active) in experiment [6]. Besides, the log fold change Tl+ flux was 0.0641 in [7], -0.208 (active) in [8], -0.0726 in experiment [9] and 0.0476 in experiment [10].
For the molecule `Cc1ncc([N+](=O)[O-])n1CC(O)CCl` (stereo not given), the log fold change Tl+ flux was -0.0142 in experiment [1]; -0.0206 in [2]; -0.0158 in [3]; -0.0171 in experiment [4]; -0.013 in [5]; 0.00346 in [6]. Moreover, the log fold change Tl+ flux is -0.0317 in [7], -0.0154 in [8], -0.0435 in experiment [9] and -0.016 in experiment [10].
On to `O=C(NCCO[N+](=O)[O-])c1cccnc1`, for which the log fold change Tl+ flux in experiment [1] is 0.0612; in experiment [2], 0.00537; in experiment [3], -0.00246; in [4], 0.013; in experiment [5] it was 0.000443; in [6], -0.059. Besides, the log fold change Tl+ flux is -0.0194 in [7], 0.000208 in [8], 0.0335 in experiment [9] and -0.00283 in experiment [10].
Turning to `CCCOc1ccc(C(=O)OCCN(CC)CC)cc1N`, the log fold change Tl+ flux is 0.0362 in experiment [1]; -0.0262 in experiment [2]; 0.0489 in experiment [3]; 0.0262 in experiment [4]; 0.00339 in experiment [5]; 0.0442 in experiment [6]. Moreover, the log fold change Tl+ flux in [7] is -0.0232; in experiment [8], 0.0224; in experiment [9], 0.00943; in [10], -0.0584.
Turning to `CN1[C@@H]2CC[C@H]1CC(OC(=O)c1c[nH]c3ccccc13)C2` (stereo not given in full), the log fold change Tl+ flux is 0.0406 in experiment [1]; 0.0426 in [2]; 0.0725 in experiment [3]; 0.0611 in experiment [4]; -0.0185 in [5]; -0.064 in [6]. Moreover, the log fold change Tl+ flux in experiment [7] is 0.026; in experiment [8], 0.045; in [9], 0.0432; in [10], 0.00303.
Turning to `O=C1c2cccc3c2[C@H](CCC3)CN1[C@@H]1CN2CCC1CC2`, the log fold change Tl+ flux is 0.0472 in experiment [1]; 0.0342 in experiment [2]; 0.0262 in [3]; 0.0479 in experiment [4]; 0.0044 in experiment [5]; -0.0177 in experiment [6]. In addition, the log fold change Tl+ flux in experiment [7] was -0.00783; in experiment [8] it was 0.00552; in [9] it was -0.0169; in [10] it was -0.0269.
Turning to `CN1CCC(=C2c3ccccc3CC(=O)c3sccc32)CC1`, the log fold change Tl+ flux in experiment [1] is 0.0548; in experiment [2], 0.0457; in experiment [3], 0.00285; in experiment [4] it was 0.0281; in [5], 0.0191; in experiment [6], -0.082. In addition, the log fold change Tl+ flux is 0.0422 in experiment [7], 0.0873 in experiment [8], 0.0237 in experiment [9] and 0.0313 in experiment [10].
As for `CCc1oc2ccccc2c1C(=O)c1cc(Br)c(O)c(Br)c1`, the log fold change Tl+ flux in [1] was 0.395 (active); in experiment [2], 0.958 (active); in experiment [3] it was 0.479 (active); in experiment [4], 0.628 (active); in experiment [5], 0.428 (active); in [6], 0.0187. Also, the log fold change Tl+ flux was 0.704 (active) in experiment [7], 0.431 (active) in [8], 0.722 (active) in experiment [9] and 0.347 (active) in experiment [10].
For the molecule `CCc1nn(CCCN2CCN(c3cccc(Cl)c3)CC2)c(=O)n1CCOc1ccccc1`, the log fold change Tl+ flux in experiment [1] is -0.403 (active); in experiment [2], -0.178 (active); in experiment [3], -0.507 (active); in experiment [4], -0.446 (active); in experiment [5] it was 0.00963; in experiment [6] it was -0.055. Moreover, the log fold change Tl+ flux was 0.378 (active) in [7], 0.156 (active) in experiment [8], 0.207 (active) in experiment [9] and -0.00757 in [10].
With `CCN1CCC[C@H]1CNC(=O)c1cc(S(N)(=O)=O)ccc1OC`, the log fold change Tl+ flux in [1] was -0.0719; in experiment [2], 0.000794; in [3], -0.0214; in experiment [4], -0.00754; in experiment [5] it was 0.0207; in experiment [6], -0.000435. The log fold change Tl+ flux in [7] is -0.0215; in [8] it was -0.02; in experiment [9] it was 0.0473; in [10], -0.0273.
`Cc1ccsc1C(=CCCN1CCC[C@@H](C(=O)O)C1)c1sccc1C`: the log fold change Tl+ flux in experiment [1] was 0.0491; in experiment [2], 0.0426; in [3] it was 0.0383; in experiment [4], 0.0453; in experiment [5], 0.0044; in experiment [6], -0.056. Moreover, the log fold change Tl+ flux in experiment [7] is 0.0901 (active); in [8], 0.0627; in experiment [9], 0.0287; in [10], 0.0117.
